The record followed here is ChEMBL document CHEMBL3988442, “University of Dundee, Small-Polar-MMV Screening Library” (2021).

Molecules are shown by their SMILES. For some of these results: Entries with a potency or affinity are not part of this list.

Common to all, as to set-up: scale not given: direction of the effect not stated beside the values
Assay [1] addresses Protein translocase subunit SecA (Escherichia coli (strain K12)) (UniProt P10408). Put plainly: Assay to Identify E. coli SecA ATPase Inhibitors. The format is functional. As to conditions: 30 µM.
Assay [2] deals with T1, Ubiquitin-activating enzyme e1, putative (Leishmania donovani (strain BPK282A1)) (UniProt E9BSI1).
T1 sequence (whole entry): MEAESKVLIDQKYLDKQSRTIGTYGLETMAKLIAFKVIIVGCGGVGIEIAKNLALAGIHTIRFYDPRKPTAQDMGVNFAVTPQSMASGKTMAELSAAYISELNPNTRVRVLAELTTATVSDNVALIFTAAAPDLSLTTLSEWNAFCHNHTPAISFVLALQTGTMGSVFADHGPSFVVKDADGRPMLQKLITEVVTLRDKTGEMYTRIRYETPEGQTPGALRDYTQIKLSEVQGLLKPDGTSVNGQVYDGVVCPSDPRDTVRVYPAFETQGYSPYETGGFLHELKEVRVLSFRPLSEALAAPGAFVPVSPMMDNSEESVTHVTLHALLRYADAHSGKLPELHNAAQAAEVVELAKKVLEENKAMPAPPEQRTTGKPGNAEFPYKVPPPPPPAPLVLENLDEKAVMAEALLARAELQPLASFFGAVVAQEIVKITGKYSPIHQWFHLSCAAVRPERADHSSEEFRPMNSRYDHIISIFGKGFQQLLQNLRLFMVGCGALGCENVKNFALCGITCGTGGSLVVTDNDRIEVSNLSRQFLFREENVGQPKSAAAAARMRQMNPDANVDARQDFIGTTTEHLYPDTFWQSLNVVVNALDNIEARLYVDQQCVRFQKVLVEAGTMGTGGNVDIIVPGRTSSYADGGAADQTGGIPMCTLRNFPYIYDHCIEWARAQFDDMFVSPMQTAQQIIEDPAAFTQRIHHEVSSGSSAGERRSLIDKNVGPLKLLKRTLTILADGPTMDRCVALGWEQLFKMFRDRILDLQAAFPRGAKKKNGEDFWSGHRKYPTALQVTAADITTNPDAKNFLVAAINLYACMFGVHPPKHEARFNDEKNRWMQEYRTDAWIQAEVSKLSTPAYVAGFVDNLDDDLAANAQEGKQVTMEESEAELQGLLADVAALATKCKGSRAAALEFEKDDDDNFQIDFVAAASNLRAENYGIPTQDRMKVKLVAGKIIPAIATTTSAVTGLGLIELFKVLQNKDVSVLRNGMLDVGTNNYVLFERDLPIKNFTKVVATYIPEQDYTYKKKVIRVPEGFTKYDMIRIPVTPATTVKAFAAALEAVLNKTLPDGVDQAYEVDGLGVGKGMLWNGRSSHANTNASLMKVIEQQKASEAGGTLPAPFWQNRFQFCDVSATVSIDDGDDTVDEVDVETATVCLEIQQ
Put plainly: Leishmania donovani Ubiquitin Activating Enzyme (LdE1). The format is functional. Conditions: 30 µM.

The target in assay [3] is AMP-activated protein kinase, AMPK (Homo sapiens) (UniProt P54646+O43741+P54619+Q9UGJ0+Q9Y478+Q13131+Q9UGI9). Briefly: AMP-dependent Kinase enzyme assay. An in vitro enzyme assay that detects ADP turnover that is directly proportional to AMPK activity. This uses naive AMPK that is activated during the assay with MK-8722. It is filed as functional. Conditions: 30 µM.
The target in assay [4] is Sialic acid-binding Ig-like lectin 9 (Homo sapiens) (UniProt Q9Y336). Put plainly: Hs-Siglec9 ALPHAscreen SOP 20170721. Conditions: 10 µM.
The next assay relates to Trypanosoma cruzi. Briefly: Trypanosoma cruzi phosphomannomutase and mannose-1-phosphate guanylyltransferase assay. It is filed as functional. Conditions: 10 µM.
The target of assay [5] is T2, Arginase-2, mitochondrial (Homo sapiens) (UniProt P78540).
T2 sequence (whole entry): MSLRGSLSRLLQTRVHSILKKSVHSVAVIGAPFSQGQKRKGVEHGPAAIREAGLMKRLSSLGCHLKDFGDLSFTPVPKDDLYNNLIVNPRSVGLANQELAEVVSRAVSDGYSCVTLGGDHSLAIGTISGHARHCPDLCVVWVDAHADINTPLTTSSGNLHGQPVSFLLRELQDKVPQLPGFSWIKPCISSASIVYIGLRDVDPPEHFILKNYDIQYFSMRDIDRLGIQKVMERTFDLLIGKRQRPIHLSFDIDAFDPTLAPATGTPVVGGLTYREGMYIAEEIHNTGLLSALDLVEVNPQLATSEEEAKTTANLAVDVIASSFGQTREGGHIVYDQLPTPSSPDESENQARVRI
Put plainly: in vitro enzyme assay to detect the production of urea directly proportional to the activity of Arginase II. Also: in the data most compounds retested in dose-response had high values. It is filed as functional. Conditions: 33.3 µM.

In assay [6] the target is T3, Proteasome subunit beta (Trypanosoma cruzi) (UniProt O96673).
T3 sequence (whole entry): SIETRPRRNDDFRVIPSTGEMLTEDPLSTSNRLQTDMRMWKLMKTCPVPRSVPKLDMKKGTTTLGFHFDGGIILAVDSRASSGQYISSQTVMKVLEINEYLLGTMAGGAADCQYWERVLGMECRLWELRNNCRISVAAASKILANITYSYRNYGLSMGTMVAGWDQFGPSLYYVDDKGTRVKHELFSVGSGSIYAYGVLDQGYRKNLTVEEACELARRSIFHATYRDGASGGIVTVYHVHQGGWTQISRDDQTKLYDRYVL
Briefly: Trypanosoma cruzi proteasome chymotrypsin-like activity (TcProtChymo) assay. Also: in the data most compounds retested in dose-response had high values. It is filed as functional. As to conditions: 9.37 µM.

For a further assay, the species on record is Homo sapiens. Put plainly: To identify inhibition of the IFN signalling (Jak-Stat) pathway via expression of an eGFP reporter gene under the control of an IFN-stimulated response element (ISRE) containing MxA promoter. It is filed as functional. Conditions: 30 µM.
Assay [7] deals with T4, Tyrosyl-tRNA synthetase, putative (Trypanosoma cruzi (strain CL Brener)) (UniProt Q4DSP6).
T4 sequence (whole entry): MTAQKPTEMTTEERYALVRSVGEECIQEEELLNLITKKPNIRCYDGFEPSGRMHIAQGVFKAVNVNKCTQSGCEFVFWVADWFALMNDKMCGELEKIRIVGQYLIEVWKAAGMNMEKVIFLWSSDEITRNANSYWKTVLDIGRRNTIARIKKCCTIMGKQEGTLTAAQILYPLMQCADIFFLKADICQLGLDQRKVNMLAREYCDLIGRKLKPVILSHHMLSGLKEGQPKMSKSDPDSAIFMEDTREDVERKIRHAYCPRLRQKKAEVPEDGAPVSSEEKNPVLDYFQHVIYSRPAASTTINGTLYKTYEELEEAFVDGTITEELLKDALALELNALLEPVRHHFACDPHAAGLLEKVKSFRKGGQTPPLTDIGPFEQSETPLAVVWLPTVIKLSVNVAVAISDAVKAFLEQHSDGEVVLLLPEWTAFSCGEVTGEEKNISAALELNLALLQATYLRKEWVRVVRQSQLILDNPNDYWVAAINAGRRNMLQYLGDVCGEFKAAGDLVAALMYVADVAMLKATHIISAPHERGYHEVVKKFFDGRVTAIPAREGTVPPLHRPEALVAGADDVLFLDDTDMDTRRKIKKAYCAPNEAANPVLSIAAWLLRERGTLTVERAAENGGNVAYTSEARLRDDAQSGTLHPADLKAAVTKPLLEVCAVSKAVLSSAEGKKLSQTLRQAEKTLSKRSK
Briefly: Trypanosoma cruzi tyrosyl tRNA synthetase (TcYRS) _High Tyrosine SOP. Also: in the data most compounds retested in dose-response had high values. The format is functional. As to conditions: 30 µM.

Assay [8] deals with T4, Tyrosyl-tRNA synthetase, putative (Trypanosoma cruzi (strain CL Brener)). Briefly: Trypanosoma cruzi tyrosyl tRNA synthetase (TcYRS) SOP. It is filed as functional. Conditions: 30 µM.
Assay [9] deals with Chromo domain-containing protein 1 (Saccharomyces cerevisiae (strain ATCC 204508 / S288c) (Baker's yeast)) (UniProt P32657). Briefly: ScCHD-1 Enzyme Inhibition Assay. Also: in the data most compounds retested in dose-response had high values. It is filed as functional. As to conditions: 30 µM.
Chain of Chromo domain-containing protein 1 (Saccharomyces cerevisiae (strain ATCC 204508 / S288c) (Baker's yeast)) (P32657 whole entry, the tested form may be a part): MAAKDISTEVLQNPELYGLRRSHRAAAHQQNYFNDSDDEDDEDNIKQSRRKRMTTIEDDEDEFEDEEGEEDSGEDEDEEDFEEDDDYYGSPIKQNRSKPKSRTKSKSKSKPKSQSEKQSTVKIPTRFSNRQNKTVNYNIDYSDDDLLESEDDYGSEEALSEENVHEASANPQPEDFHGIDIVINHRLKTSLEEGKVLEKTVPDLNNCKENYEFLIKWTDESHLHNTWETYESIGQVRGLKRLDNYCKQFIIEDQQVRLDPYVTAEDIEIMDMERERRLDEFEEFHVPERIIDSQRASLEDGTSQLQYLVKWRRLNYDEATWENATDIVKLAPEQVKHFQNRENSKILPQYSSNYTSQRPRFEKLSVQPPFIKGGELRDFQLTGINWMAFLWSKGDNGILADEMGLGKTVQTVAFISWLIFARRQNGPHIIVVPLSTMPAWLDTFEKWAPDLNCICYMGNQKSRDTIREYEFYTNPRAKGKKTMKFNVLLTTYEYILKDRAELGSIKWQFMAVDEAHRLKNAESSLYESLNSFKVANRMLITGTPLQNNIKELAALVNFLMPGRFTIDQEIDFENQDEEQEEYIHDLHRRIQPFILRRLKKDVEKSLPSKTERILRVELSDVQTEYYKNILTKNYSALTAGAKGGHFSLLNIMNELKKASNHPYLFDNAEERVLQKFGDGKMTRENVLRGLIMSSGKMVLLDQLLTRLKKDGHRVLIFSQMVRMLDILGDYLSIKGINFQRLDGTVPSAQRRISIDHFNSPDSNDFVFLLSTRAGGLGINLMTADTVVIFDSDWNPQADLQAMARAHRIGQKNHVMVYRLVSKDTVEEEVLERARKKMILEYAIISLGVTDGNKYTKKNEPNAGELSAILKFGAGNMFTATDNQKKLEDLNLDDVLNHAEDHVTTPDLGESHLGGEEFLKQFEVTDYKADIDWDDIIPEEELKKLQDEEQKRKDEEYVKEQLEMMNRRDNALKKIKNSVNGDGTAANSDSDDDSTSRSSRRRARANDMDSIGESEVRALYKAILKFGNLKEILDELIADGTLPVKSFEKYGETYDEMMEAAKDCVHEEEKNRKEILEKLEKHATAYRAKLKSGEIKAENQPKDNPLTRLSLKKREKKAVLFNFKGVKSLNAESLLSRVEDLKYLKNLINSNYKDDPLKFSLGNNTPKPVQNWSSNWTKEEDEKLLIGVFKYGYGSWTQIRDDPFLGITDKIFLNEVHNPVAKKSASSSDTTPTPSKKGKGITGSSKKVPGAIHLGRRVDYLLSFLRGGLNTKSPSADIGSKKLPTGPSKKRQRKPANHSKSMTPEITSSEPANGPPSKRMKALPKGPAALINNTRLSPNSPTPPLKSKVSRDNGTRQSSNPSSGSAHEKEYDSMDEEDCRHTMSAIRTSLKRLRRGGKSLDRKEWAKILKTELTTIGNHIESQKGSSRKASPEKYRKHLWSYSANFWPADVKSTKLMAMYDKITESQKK

Chain of Sialic acid-binding Ig-like lectin 9 (Homo sapiens) (Q9Y336 whole entry): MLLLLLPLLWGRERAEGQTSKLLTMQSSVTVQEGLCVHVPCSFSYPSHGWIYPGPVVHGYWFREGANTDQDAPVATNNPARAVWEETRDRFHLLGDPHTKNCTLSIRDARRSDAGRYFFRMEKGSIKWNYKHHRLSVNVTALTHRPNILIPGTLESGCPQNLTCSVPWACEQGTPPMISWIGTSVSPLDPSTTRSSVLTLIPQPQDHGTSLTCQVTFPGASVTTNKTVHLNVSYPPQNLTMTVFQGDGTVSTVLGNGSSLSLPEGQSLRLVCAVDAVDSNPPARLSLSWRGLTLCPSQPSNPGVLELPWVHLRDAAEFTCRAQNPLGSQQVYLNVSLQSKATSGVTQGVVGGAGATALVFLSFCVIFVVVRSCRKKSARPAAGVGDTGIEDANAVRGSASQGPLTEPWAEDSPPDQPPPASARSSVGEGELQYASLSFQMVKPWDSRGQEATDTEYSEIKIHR
Chain of Protein translocase subunit SecA (Escherichia coli (strain K12)) (P10408 whole entry): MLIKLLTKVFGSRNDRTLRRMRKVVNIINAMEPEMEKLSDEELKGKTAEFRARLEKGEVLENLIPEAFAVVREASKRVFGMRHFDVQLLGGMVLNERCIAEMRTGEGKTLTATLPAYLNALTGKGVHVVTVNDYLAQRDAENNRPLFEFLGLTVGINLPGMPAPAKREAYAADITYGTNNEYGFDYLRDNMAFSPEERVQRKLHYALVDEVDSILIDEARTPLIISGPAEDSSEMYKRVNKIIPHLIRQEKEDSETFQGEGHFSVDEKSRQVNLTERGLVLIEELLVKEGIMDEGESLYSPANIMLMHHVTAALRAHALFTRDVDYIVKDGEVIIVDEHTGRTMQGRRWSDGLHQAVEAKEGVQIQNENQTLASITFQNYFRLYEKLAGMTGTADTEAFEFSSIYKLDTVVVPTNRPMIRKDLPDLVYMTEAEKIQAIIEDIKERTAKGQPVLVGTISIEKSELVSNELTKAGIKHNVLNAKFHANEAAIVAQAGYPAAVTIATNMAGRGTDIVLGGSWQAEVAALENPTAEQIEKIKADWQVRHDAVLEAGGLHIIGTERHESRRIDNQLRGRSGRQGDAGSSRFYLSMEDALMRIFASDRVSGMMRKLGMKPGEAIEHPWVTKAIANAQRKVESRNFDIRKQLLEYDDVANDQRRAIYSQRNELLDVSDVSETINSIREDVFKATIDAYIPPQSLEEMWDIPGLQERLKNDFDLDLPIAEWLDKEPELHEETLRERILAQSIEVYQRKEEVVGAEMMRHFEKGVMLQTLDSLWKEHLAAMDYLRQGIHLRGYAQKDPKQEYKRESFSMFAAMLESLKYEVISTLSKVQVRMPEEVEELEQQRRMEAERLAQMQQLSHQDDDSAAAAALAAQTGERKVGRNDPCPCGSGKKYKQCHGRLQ

Consider `Cc1cccc(CCC(=O)N2CCOCC2c2c(C)n[nH]c2C)c1` (stereo unspecified), for which the Percent Effect in assay [1] was -3.35%; in [2] it was -5.48%; in assay [3], -2.62%; in assay [4], 6.45%; in the assay with Trypanosoma cruzi, -3.33%; in assay [5] it was -2.73%. The Percent Effect was -2.84% in assay [6]; 9.04% in the assay filed under Homo sapiens; -3.23% in assay [7]; -7.5% in assay [8]; -2.99% in assay [9].
As for `CCn1cnnc1C1CCN(C(=O)COCCc2ccccc2)CC1`, the Percent Effect was -1.96% in assay [1]; 7.79% in [2]; 0.519% in assay [3]; -7.71% in assay [4]; 5% with Trypanosoma cruzi; -5.26% in assay [5]. In addition, the Percent Effect is 6.71% in assay [6]; -1.88% in the assay listed under Homo sapiens; -2.86% in assay [7]; 2.35% in [8]; -12.8% in assay [9].
On to `CCc1nc(C2CCCN2Cc2nc3ccccc3o2)no1` (stereo unspecified), for which the Percent Effect in assay [1] was -0.183%; in assay [2], 2.6%; in assay [3], 6.37%; in [4], 9.09%; with Trypanosoma cruzi it was 1.67%; in assay [5], 2.74%. Moreover, the Percent Effect was 2.67% in assay [6]; -1.25% in the assay listed under Homo sapiens; -2.86% in assay [7]; 0% in assay [8]; 2.53% in assay [9].
On to `O=C(c1cccs1)N1C[C@H]2CC[C@@]3(N=C(c4ccccc4)NC3=O)[C@H]2C1`, for which the Percent Effect in [1] was -1.64%; in assay [2], 7.79%; in [3] it was 0.0999%; in assay [4] it was 7.14%; with Trypanosoma cruzi it was -2.06%; in assay [5], -4.14%. Moreover, the Percent Effect in assay [6] was 13.3%; in the assay filed under Homo sapiens, 9.87%; in [7], 1.07%; in [8], 13.6%; in assay [9] it was -0.884%.
For `CNC(=O)C1(CCCc2ccncc2)CCCN1` (stereo unspecified), the Percent Effect in [1] was -0.846%; in assay [2], 12.2%; in [3], 14.6%; in assay [4] it was 0.634%; in the assay on Trypanosoma cruzi, -2.96%; in assay [5], -2.09%. Besides, the Percent Effect was 12.3% in [6]; 1.56% in the assay filed under Homo sapiens; 7.53% in assay [7]; 22.1% in assay [8]; -10.5% in assay [9].
In the case of `Cc1nccnc1CN1CCC2(CCCN(C3CCOCC3)C2=O)C1` (stereo unspecified), the Percent Effect in assay [1] was -2.05%; in assay [2], -2.74%; in [3], -4.08%; in assay [4] it was 1.19%; with Trypanosoma cruzi, 2.98%; in [5], -2.79%. Moreover, the Percent Effect in assay [6] was 12.8%; in the assay listed under Homo sapiens it was 13.9%; in assay [7], 5.21%; in assay [8], 6.17%; in [9] it was 0.026%.
Regarding `O=C(Nc1cnccn1)[C@@H]1COC[C@H]2CN(C3CCCC3)C[C@H]21`, the Percent Effect in assay [1] is -8.34%; in [2] it was 13.5%; in [3], -5.42%; in assay [4] it was 16.7%; with Trypanosoma cruzi, 3.91%; in assay [5], 3.33%. Besides, the Percent Effect in assay [6] is 3.97%; in the assay listed under Homo sapiens, -6.67%; in assay [7], 6.93%; in assay [8], 11%; in assay [9] it was -4.69%.
Regarding `CN(C)C(=O)CS(=O)(=O)Cc1cc(Cl)c2c(c1)OCCCO2`, the Percent Effect in assay [1] was -5%; in [2], 18.4%; in assay [3], 2.36%; in [4] it was -11.3%; in the assay on Trypanosoma cruzi, -4.2%; in assay [5], 3.24%. Moreover, the Percent Effect was 6.68% in assay [6]; 3.48% in the assay listed under Homo sapiens; 1.48% in [7]; -8.64% in [8]; -7.42% in assay [9].
`Cc1cccc(CNCc2c(C)nn(C)c2N2CCOCC2)n1`: the Percent Effect in assay [1] turned out to be 0.786%; in [2], 8.22%; in assay [3], 4.7%; in assay [4], 2.65%; with Trypanosoma cruzi, 5.09%; in assay [5], 13.2%. For the same compound, the Percent Effect in [6] is 19.3%; in the assay filed under Homo sapiens, -6.96%; in assay [7] it was 8.6%; in assay [8], 15%; in assay [9], -6.04%.
As for `O=C(NCCn1ccnc1)NCC(c1ccco1)N1CCCCC1` (stereo unspecified), the Percent Effect was -3.12% in [1]; 2.6% in assay [2]; 4.65% in assay [3]; 2.57% in [4]; -4.41% in the assay on Trypanosoma cruzi; 1.9% in assay [5]. For the same compound, the Percent Effect is 3.64% in assay [6]; 13.9% in the assay listed under Homo sapiens; 2.86% in assay [7]; 2.35% in assay [8]; -18.2% in assay [9].
With `CC(C)c1nn(C)c(N(C)C)c1CNCCC(=O)N(C)C`, the Percent Effect in assay [1] is -2.63%; in [2], 0%; in assay [3], -11.4%; in assay [4], -2.27%; in the assay with Trypanosoma cruzi, 2.15%; in assay [5], 0.719%. Also, the Percent Effect was 5.16% in assay [6]; -16.3% in the assay filed under Homo sapiens; -0.493% in [7]; 3.7% in [8]; 0.33% in assay [9].
